{
  "source": "PubChem BioAssay (NCI)",
  "note": "Compounds without any hit were thinned out: in the full panel of roughly 83,000, 20% have a hit.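 Each cell line was grown in a 96-well plate and treated with one concentration of compound for 48 hours. Values below 10 were considered active.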 Activity calls are given as the source filed them.",
  "data": [
    {"tested_on": "U251 CNS", "assay": "NCI-60 one-dose screen, 48 h (100 = growth as untreated, 0 = no growth, -100 = all killed)", "conditions": "10 µM unless noted", "protocol": "Growth inhibition of the U251 human tumor cell line is measured as a screen for anti-cancer activity. Cells are grown in 96 well plates and exposed to the test compound for 48 hours. Compounds are tested at a single concentration, which is 10^-5 M for most compounds. The reported endpoint is percent growth (GI% or GIPRCNT), where numbers from 0 - 100% represent growth inhibition, and numbers from -100% - 0 represent cell death. For example, a value of 40 represents 60% growth inhibition. A value of 0 means no net growth occurred over the course of the experiment. A value of -40 indicates 40% of cells at the beginning of the experiment died by the end of the experiment. A value of -100 means all cells are dead at the end of the experiment.\nNCI-60 Human Tumor Cell Lines Screen was performed using the standard one-dose NCI protocol, which is described in more detail at https://dtp.cancer.gov/discovery_development/nci-60/default.htm.\nCompounds with GIPRCNT values below 10 were considered active. Activity score was based on GIPRCNT using the following formula: […]\nScore is 0 for GIPRCNT values of 100 or above, 50 for GIPRCNT values of 0, and 100 for GIPRCNT values of -100.", "values": [
      {"smiles": "COc1cc(N2CCC(N3CCN(C)CC3)CC2)ccc1Nc1ncnc(Nc2ccccc2S(=O)(=O)C(C)C)n1", "growth": "101% (inactive)"},
      {"smiles": "Cc1cc(C(O)CN(C)C)cc2c1ccc1cc(C(C)C)ccc12", "note": "(stereo not given)", "growth": "-48.8% (active)"},
      {"smiles": "COc1ccc(-c2cc3c(oc2=O)-c2ccccc2OC3OC(C)=O)cc1", "note": "(stereo not given)", "growth": "89.4% (inactive)"},
      {"smiles": "COCCOc1cnc2ccn([C@H](C)c3nnc4c(F)cc(-c5cnn(C)c5)cn34)c(=O)c2c1", "growth": "92.2% (inactive)"},
      {"smiles": "CCCCCC(=O)OCc1ccc(Cl)c(Cl)c1", "growth": "98.2% (inactive)"},
      {"smiles": "Ic1ccccc1-c1ccccc1", "growth": "105% (inactive)"},
      {"smiles": "Oc1ccc(/C=N/Nc2nnc(N/N=C/c3ccc(O)cc3O)c3ccccc23)c(O)c1", "growth": "-25% (active)"},
      {"smiles": "COc1cc(OC)c(C(=O)/C=C/c2cc3c(cc2OCc2ccccc2)OC(C)(C)CC3)cc1CC=C(C)C", "growth": "29.7% (inactive)"},
      {"smiles": "C[C@@H](NC(=O)c1ncnc(N)c1Cl)c1ncc(C(=O)Nc2cc(C(F)(F)F)c(Cl)cn2)s1", "growth": "75.9% (inactive)"},
      {"smiles": "CCCCOc1nc2cc(Cl)ccc2cc1/C=C/c1cc(/C=C/c2cc3ccc(Cl)cc3nc2OCCCC)n(-c2ccccc2)n1", "growth": "43.2% (inactive)"},
      {"smiles": "O=c1[nH]c([C@@H]2CCCN2)nc2c1oc1ccc(Cl)cc12", "growth": "42.6% (inactive)"},
      {"smiles": "CC(C)C1CCC(C)C(C2(C#N)C(N)=NC(N)=C2C#N)C1=O", "note": "(stereo not given)", "growth": "99.7% (inactive)"},
      {"smiles": "Cc1cc(N(CCNc2ccnc3cc(Cl)ccc23)Cc2ccc3c(c2)OCO3)nc(N2CCCC2)n1", "growth": "-17.6% (active)"},
      {"smiles": "COc1ccc(-c2nc(N)ncc2Oc2ccccc2OC)c(O)c1", "growth": "30.6% (inactive)"},
      {"smiles": "COC(=O)[C@@H](NC(=O)[C@@H](OC)[C@@H]1Cc2cc3cc(OC4CC(OC5CC(O)C(O)C(C)O5)C(O)C(C)O4)c(C)c(O)c3c(O)c2C(=O)[C@H]1OC1CC(OC2CC(OC3CC(C)(O)C(O)C(C)O3)C(O)C(C)O2)C(O)C(C)O1)C(C)C", "note": "(stereo not given in full)", "growth": "-28.1% (active)"},
      {"smiles": "O=C(NOC[C@H](O)CO)c1ccc(F)c(F)c1Nc1ccc(I)cc1F", "growth": "38.6% (inactive)"},
      {"smiles": "CC(=O)C1=C(C)NC(SCc2nnc(-c3ccc(C)cc3)o2)=NC1c1ccc(F)cc1", "note": "(stereo not given)", "growth": "95.2% (inactive)"},
      {"smiles": "N#Cc1c(C(F)(F)F)cc(Nc2ccc3nc(NCCN4CCCC4)oc3c2)n2c1nc1ccccc12", "growth": "89% (inactive)"},
      {"smiles": "COc1cc(-c2nc(C(=O)NCC(=O)O)nn2-c2ccc(Cl)cc2)cc(OC)c1OC", "growth": "96.6% (inactive)"},
      {"smiles": "COC(=O)[C@@H](OC)[C@@H]1Cc2cc3cc(OC4CC(OC5CC(O)C(O)C(C)O5)C(O)C(C)O4)c(C)c(O)c3c(O)c2C(=O)[C@H]1OC1CC(OC2CC(OC3CC(C)(O)C(O)C(C)O3)C(O)C(C)O2)C(O)C(C)O1", "note": "(stereo not given in full)", "growth": "2.62% (active)"},
      {"smiles": "CCOc1cccc(/C=N/NC(=O)c2ccccc2Nc2ccnc(C(F)(F)F)c2)c1O", "growth": "15.2% (inactive)"},
      {"smiles": "Cn1ncc(Cl)c1-c1cc(C(=O)N[C@H](CN)Cc2ccc(F)c(F)c2)oc1Cl", "growth": "-86.5% (active)"},
      {"smiles": "C=CC(=O)Nc1cccc(Nc2nc(Nc3ccc(N4CCN(C(C)=O)CC4)cc3OC)ncc2C(F)(F)F)c1", "growth": "30.1% (inactive)"},
      {"smiles": "O=C(Nc1cccc(Cl)c1)Nc1ncc(CCNc2ncnc3ccsc23)s1", "growth": "38.4% (inactive)"},
      {"smiles": "C=CCCCC(=O)CCC(=O)OCC1O[C@@H](O[C@@H]2C(O)[C@@H](OC(C)=O)C(C)O[C@H]2O[C@H](CC=C)CCCCC)C(O)[C@@H](OC(=O)/C(C)=C/C)[C@@H]1OC(=O)/C=C/c1ccccc1", "note": "(stereo not given in full)", "growth": "11% (inactive)"},
      {"smiles": "CC#CC(=O)N1CCC[C@H]1c1nc(-c2ccc(C(=O)Nc3ccccn3)cc2)c2c(N)nccn12", "growth": "83.6% (inactive)"},
      {"smiles": "CC(C)[C@@H]1CC[C@@H]2[C@@H]1[C@H](OC(=O)/C=C/c1ccccc1)[C@]1(C(C)C)C[C@@H](OC(=O)CO)[C@@]2(C)O1", "growth": "74.3% (inactive)"},
      {"smiles": "CCOc1cc2ncc(C#N)c(Nc3ccc(OCc4ccccn4)c(Cl)c3)c2cc1NC(=O)/C=C/CN(C)C", "growth": "3.18% (active)"},
      {"smiles": "COc1ccc2c(CCCc3ccc(Cl)cc3Cl)c3[n+](cc2c1OC)CCc1cc2c(cc1-3)OCO2", "growth": "3.76% (active)"},
      {"smiles": "CSc1nc2ncnc(SC)c2[nH]1", "growth": "83.9% (inactive)"},
      {"smiles": "O=C1CSC(c2c(F)cccc2Cl)N1NC(=O)C(O)(c1ccccc1)c1ccccc1", "note": "(stereo not given)", "growth": "95.7% (inactive)"},
      {"smiles": "COC(=O)[C@]12CC[C@@H](C)[C@H](C)[C@@H]1C1=CC[C@@H]3[C@@]4(C)C(c5cnco5)=C[C@@](C)(CO)C4=CC[C@@]3(C)[C@]1(C)CC2", "growth": "61.8% (inactive)"},
      {"smiles": "C[C@]12O[C@H](C[C@]1(O)CO)n1c3ccccc3c3c4c(c5c6ccccc6n2c5c31)CNC4=O", "growth": "-75.1% (active)"},
      {"smiles": "Cc1oc2c(C(=O)N/N=C\\c3ccc(O)cc3O)c[nH]c2c1C", "growth": "20.2% (inactive)"},
      {"smiles": "Clc1nc(Cl)c2ncn(C/C=C\\Cn3cnc4c(Cl)nc(Cl)nc43)c2n1", "growth": "-56.5% (active)"},
      {"smiles": "Nc1nc(N)c2cc(CNc3ccc(C(=O)NC(CC(=O)O)C(=O)O)cc3)ccc2n1", "note": "(stereo not given)", "growth": "38.1% (inactive)"},
      {"smiles": "CC1(O)CCC(Nc2cc(-c3ccc(C(F)(F)F)cc3)c(C#N)c3nc4ccccc4n23)CC1", "note": "(stereo not given)", "growth": "67.9% (inactive)"},
      {"smiles": "O=CC(OC(=O)c1ccccc1)C(OC(=O)c1ccccc1)C(COC(c1ccccc1)(c1ccccc1)c1ccccc1)OC(=O)c1ccccc1", "note": "(stereo not given)", "growth": "19% (inactive)"},
      {"smiles": "CC(C)=CCc1cc2c(cc1O)C1=C(C(=O)C3=C(NCCS3(=O)=O)C1=O)C(C=C(C)C)O2", "note": "(stereo not given)", "growth": "1.89% (active)"},
      {"smiles": "CO[C@H]1C[C@@H]2CC[C@@H](C)[C@@](O)(O2)C(=O)C(=O)N2CCCC[C@H]2C(=O)O[C@H]([C@H](C)C[C@@H]2CC[C@@H](O)[C@H](OC)C2)CC(=O)[C@H](C)/C=C(\\C)[C@@H](O)[C@@H](OC)C(=O)[C@H](C)C[C@H](C)\\C=C/C=C/C=C/1C", "growth": "23.4% (inactive)"}
    ]}
  ]
}
